Reference: PubChem BioAssay (Tox21)
Records with an inconclusive call do not appear. Active and inactive are the calls of the source. Unless noted, the call rests on the fitted dose curve; in most records, active means well fitted curve in the direction sought with a large enough effect in the repeat runs; inconclusive means weak or mixed curves; inactive means flat fitted curve, though single readings scatter.

Key:
[1] = qHTS assay to test for compound auto fluorescence at 535 nm (green) in HEK293 cells (AID 720680)
[2] = qHTS assay to test for compound auto fluorescence at 460 nm (blue) in HEK293 cell free culture (AID 720681)
Procedure, shortened: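 Test compounds were pinned into cell-free culture medium (DMEM with 10% FBS) and fluorescence was read directly at Ex/Em 405/460 nm. Signals were expressed as fluorescence equivalents of triamterene, with DMSO vehicle as control.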

[3] = qHTS assay to test for compound auto fluorescence at 590 nm (red) in HEK293 cell free culture (AID 720683)
Procedure, shortened: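 Tox21 10K library compounds were pinned into cell-free DMEM with 10% FBS and fluorescence was read at excitation 540 nm. Activity is expressed as Rose Bengal sodium equivalency.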

[4] = qHTS assay to test for compound auto fluorescence at 590 nm (red) in HepG2 cell free culture (AID 720684)
Procedure, shortened: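 Red fluorescence (540 nm excitation, 590 nm emission) was measured after compound transfer into cell-free MEM supplemented with 10% FBS. Values are equivalencies against Rose Bengal sodium.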

[5] = qHTS assay to test for compound auto fluorescence at 460 nm (blue) in HepG2 cell free culture (AID 720685)
Procedure, shortened: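 Compound (23 nL) or DMSO pinned into cell-free MEM with 10% FBS; blue fluorescence read at 405/460 nm excitation/emission, expressed as auto-fluorescence equivalency to triamterene.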

[6] = qHTS assay to test for compound auto fluorescence at 535 nm (green) in HepG2 cell free culture (AID 720686)
[7] = qHTS assay to test for compound auto fluorescence at 460 nm (blue) in HepG2 cells (AID 720687)
Procedure, shortened: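 Cells (2,000/well in MEM with 10% FBS) attached overnight at 37 C, then were exposed to compound or DMSO for 1 hr at 37 C, 5% CO2. Fluorescence read at Ex/Em 405/460 nm, expressed as triamterene-equivalent signal.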

[8] = molecular target: Glucocorticoid receptor (Homo sapiens) (UniProt P04150); assay: qHTS assay to identify small molecule agonists of the glucocorticoid receptor (GR) signaling pathway (AID 720691; active means well fitted activation curve with a large enough effect in the signal ratio in the repeat runs, not every such curve was filed as active; the % refers to the signal ratio)
Procedure, shortened: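 Fluorescence intensity from LiveBLAzer B/G FRET substrate (2 h, room temperature) reports beta-lactamase expression driven by the glucocorticoid response element in GR-bla HeLa cells after 18 h compound exposure at 37 C.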

[9] = molecular target: Glucocorticoid receptor (Homo sapiens) (UniProt P04150); assay: qHTS assay to identify small molecule antagonists of the glucocorticoid receptor (GR) signaling pathway (AID 720692; active means well fitted inhibition curve with a large enough effect in the signal ratio in the repeat runs, not every such curve was filed as active; the % refers to the signal ratio)
Procedure, shortened: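 HeLa GR-bla cells; cmpd + dex 5 nM final, 18 h 37 C; LiveBLAzer B/G FRET substrate 2 h RT; fluorescence intensity read. Antagonist mode, qHTS.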

[10] = qHTS assay to test for compound auto fluorescence at 535 nm (green) in HEK293 cell free culture (AID 720682)
Procedure, shortened: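 No cells present: wells hold DMEM supplemented with 10% FBS, into which compound or vehicle is pinned. Green emission is then recorded (485 nm excitation, 535 nm emission) and scaled to fluorescein.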
On the % scale 0 is the no-effect control and ±100 the full control effect.

Glucocorticoid receptor (Homo sapiens), sequence (P04150 whole entry, looked up): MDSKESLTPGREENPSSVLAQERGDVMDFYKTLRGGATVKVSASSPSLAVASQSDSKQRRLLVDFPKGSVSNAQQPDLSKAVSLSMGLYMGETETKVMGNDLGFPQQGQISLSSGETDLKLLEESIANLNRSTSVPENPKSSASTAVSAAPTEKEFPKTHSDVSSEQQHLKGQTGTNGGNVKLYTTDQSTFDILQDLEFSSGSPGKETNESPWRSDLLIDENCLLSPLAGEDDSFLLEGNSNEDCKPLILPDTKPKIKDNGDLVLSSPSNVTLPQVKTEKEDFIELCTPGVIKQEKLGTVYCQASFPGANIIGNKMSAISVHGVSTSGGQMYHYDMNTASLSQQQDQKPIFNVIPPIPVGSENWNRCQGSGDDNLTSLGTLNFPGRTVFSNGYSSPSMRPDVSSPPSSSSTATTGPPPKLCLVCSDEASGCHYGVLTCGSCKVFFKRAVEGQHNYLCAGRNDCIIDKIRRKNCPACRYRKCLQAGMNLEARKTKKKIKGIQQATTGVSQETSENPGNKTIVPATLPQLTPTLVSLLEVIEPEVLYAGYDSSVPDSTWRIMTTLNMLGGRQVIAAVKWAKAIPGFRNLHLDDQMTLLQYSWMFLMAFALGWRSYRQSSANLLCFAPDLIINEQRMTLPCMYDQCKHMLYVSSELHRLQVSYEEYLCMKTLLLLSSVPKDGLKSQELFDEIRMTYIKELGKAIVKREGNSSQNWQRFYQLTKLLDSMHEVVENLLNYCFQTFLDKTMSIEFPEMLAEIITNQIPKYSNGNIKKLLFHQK

CCCCCCCCCCCCCCCCI
inactive: fluorescence, % of fluorescein [1] 0.0243% [at 18.6 µM] | fluorescence, % of fluorescent control [2] -0.0222% [at 18.6 µM] | fluorescence, % of fluorescent control [3] 0.0155% [at 18.6 µM] | fluorescence, % of Rose Bengal [4] -0.0349% [at 18.6 µM] | fluorescence, % of fluorescent control [5] -0.142% [at 18.6 µM] | fluorescence, % of fluorescein control [6] 0.0097% [at 18.6 µM]

CCC(CO)CO
inactive: outcome [1] | outcome [2] | outcome [3] | outcome [4] | outcome [5] | outcome [6] | outcome [7] | Potency [8] | outcome [9]

CO[Si](CCCS)(OC)OC
inactive: outcome [1] | outcome [2] | outcome [3] | outcome [4] | outcome [5] | outcome [6] | Potency [8]

CCC(C)N (stereo unspecified)
inactive: outcome [1] | outcome [2] | outcome [3] | outcome [4] | outcome [5] | outcome [6] | Potency [8]

O=C(O)c1ccccc1C(=O)Nc1ccc(S(=O)(=O)Nc2nccs2)cc1
inactive: outcome [1] | outcome [2] | outcome [3] | outcome [4] | outcome [5] | outcome [6] | outcome [7] | Potency [8]

COc1cccc2sc(N)nc12
inactive: outcome [1] | outcome [10] | outcome [3] | outcome [4] | outcome [5] | outcome [6] | outcome [7]

CCCCC(=O)N(C)C
inactive: outcome [1] | outcome [2] | outcome [10] | outcome [3] | outcome [4] | outcome [5] | outcome [6] | Potency [8] | outcome [9]

COc1cc(C=O)ccc1OC(=O)C(C)C
inactive: outcome [1] | outcome [2] | outcome [3] | outcome [4] | outcome [5] | outcome [6] | outcome [7] | Potency [8] | outcome [9]

CC(=O)/C=C/c1ccco1
inactive: outcome [1] | outcome [2] | outcome [3] | outcome [4] | outcome [5] | outcome [6] | outcome [7]

C=C[Si](C)(C)O[Si](C)(C)C=C
inactive: outcome [1] | outcome [2] | outcome [10] | outcome [3] | outcome [4] | outcome [5] | outcome [6] | Potency [8] | outcome [9]

CC(C)COC(=O)/C=C/c1ccccc1
inactive: outcome [1] | outcome [2] | outcome [3] | outcome [4] | outcome [5] | outcome [6]

CC(C)(CO)[C@@H](O)C(=O)NCCCO
inactive: outcome [1] | outcome [10] | outcome [3] | outcome [4] | outcome [5] | outcome [6] | outcome [7]

O=c1[nH]c(=O)c2[nH]c(=O)[nH]c2[nH]1
inactive: outcome [1] | outcome [2] | outcome [3] | outcome [4] | outcome [5] | outcome [6] | Potency [8] | outcome [9]

CCCCC(CC)C(=O)OC(C)C (stereo unspecified)
inactive: outcome [1] | outcome [2] | outcome [10] | outcome [3] | outcome [4] | outcome [5] | outcome [6] | Potency [8] | outcome [9]

CCC(C)(C)C1CCC(=O)CC1
inactive: outcome [1] | outcome [2] | outcome [3] | outcome [4] | outcome [5] | outcome [6] | outcome [7]

Nc1cc(Cl)cc(S(=O)(=O)O)c1O
inactive: outcome [1] | outcome [2] | outcome [3] | outcome [4] | outcome [5] | outcome [6] | outcome [7]

CC(=O)Nc1ccc(C)cc1
inactive: outcome [1] | outcome [2] | outcome [3] | outcome [4] | outcome [5] | outcome [6] | outcome [7]

O=S1(=O)CCCC1
inactive: outcome [1] | outcome [2] | outcome [3] | outcome [4] | outcome [5] | outcome [6] | outcome [7]

Cc1ccccc1C(=O)N1CC/C(=N\OS(=O)(=O)O)c2ccc(Cl)cc21
inactive: outcome [1] | outcome [2] | outcome [3] | outcome [4] | outcome [5] | outcome [6] | outcome [7] | Potency [8] | outcome [9]

CCc1nccnc1C
inactive: outcome [1] | outcome [2] | outcome [10] | outcome [3] | outcome [4] | outcome [5] | outcome [6] | Potency [8] | outcome [9]

C=C(C)C(=O)OC
inactive: outcome [1] | outcome [2] | outcome [3] | outcome [4] | outcome [5] | outcome [6] | outcome [7] | Potency [8]

CC(=O)OC(C)c1ccccc1 (stereo unspecified)
inactive: outcome [1] | outcome [2] | outcome [10] | outcome [3] | outcome [4] | outcome [5] | outcome [6] | outcome [9]

Cc1oc(=O)oc1CN1CCN(c2cc3c(cc2F)c(=O)c(C(=O)O)c2n3C(C)S2)CC1 (stereo unspecified)
inactive: outcome [1] | outcome [10] | outcome [3] | outcome [4] | outcome [5] | outcome [6] | outcome [7]

CCOC(=O)CC#N
inactive: outcome [1] | outcome [2] | outcome [10] | outcome [3] | outcome [4] | outcome [5] | outcome [6] | Potency [8] | outcome [9]

Nc1ccnc(=O)[nH]1
inactive: outcome [1] | outcome [2] | outcome [3] | outcome [4] | outcome [5] | outcome [6] | outcome [7] | Potency [8]

C[C@@H]1C[C@H]2[C@@H]3C[C@H](F)C4=CC(=O)C=C[C@]4(C)[C@@]3(F)[C@@H](O)C[C@]2(C)[C@@]1(O)C(=O)CO
inactive: fluorescence, % of fluorescein [1] 0.12% [at 18.6 µM] | fluorescence, % of fluorescent control [2] -0.0209% [at 18.6 µM] | fluorescence, % of fluorescent control [3] -0.0134% [at 18.6 µM] | fluorescence, % of Rose Bengal [4] 0.414% [at 18.6 µM] | fluorescence, % of fluorescein control [6] 0.0581% [at 18.6 µM]

CCCCCCCCCCCCCCCC(=O)NCCO
inactive: outcome [1] | outcome [10] | outcome [3] | outcome [4] | outcome [5] | outcome [6] | outcome [7]
